Results as given in article PMC9911399, “Two distinct binding modes provide the RNA-binding protein RbFox with extraordinary sequence specificity”.
Numbering of substitutions follows the chain as printed; changes in the protein carry UniProt numbers. Over roughly 16,000 sequences, “ka relative to ugcaugu” has its median near 0.0091; the highest 2% begin near 0.032. What follows is part of a selection rich in the highest values, with near analogues and random picks from the rest.

T1: RBFOX1 RRM (Homo sapiens, UniProt Q9NWB1 109-208)
T1 sequence: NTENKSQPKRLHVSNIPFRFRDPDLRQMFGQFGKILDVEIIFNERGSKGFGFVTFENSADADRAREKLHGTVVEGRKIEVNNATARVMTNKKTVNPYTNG

B1: CAGGUUU (DNA:RNA)
RNA: GGGAGACCGGAAUUCAGAUUGUCCCAGGUUUUUAAAUCCCGUCGUAGCCACCA
DNA 1: CAATCTGAATTCCGGTCTCCC
DNA 2: TGGTGGCTACGACGGGATT
B2: CGCCAGG (DNA:RNA)
RNA: B1 RNA with A26G, G27C, G28C, U29A, U30G, U31G
DNA 1: CAATCTGAATTCCGGTCTCCC
DNA 2: TGGTGGCTACGACGGGATT
B3: GGGAAGC (DNA:RNA)
RNA: B1 RNA with C25G, A26G, G28A, U29A, U30G, U31C
DNA 1: CAATCTGAATTCCGGTCTCCC
DNA 2: TGGTGGCTACGACGGGATT
B4: GGAACUU (DNA:RNA)
RNA: B1 RNA with C25G, A26G, G27A, G28A, U29C
DNA 1: CAATCTGAATTCCGGTCTCCC
DNA 2: TGGTGGCTACGACGGGATT
B5: GGAAGCU (DNA:RNA)
RNA: B1 RNA with C25G, A26G, G27A, G28A, U29G, U30C
DNA 1: CAATCTGAATTCCGGTCTCCC
DNA 2: TGGTGGCTACGACGGGATT
B6: CGGGAGC (DNA:RNA)
RNA: B1 RNA with A26G, U29A, U30G, U31C
DNA 1: CAATCTGAATTCCGGTCTCCC
DNA 2: TGGTGGCTACGACGGGATT
B7: CGGAAGC (DNA:RNA)
RNA: B1 RNA with A26G, G28A, U29A, U30G, U31C
DNA 1: CAATCTGAATTCCGGTCTCCC
DNA 2: TGGTGGCTACGACGGGATT
B8: GGAGCUU (DNA:RNA)
RNA: B1 RNA with C25G, A26G, G27A, U29C
DNA 1: CAATCTGAATTCCGGTCTCCC
DNA 2: TGGTGGCTACGACGGGATT
B9: CGGAGCU (DNA:RNA)
RNA: B1 RNA with A26G, G28A, U29G, U30C
DNA 1: CAATCTGAATTCCGGTCTCCC
DNA 2: TGGTGGCTACGACGGGATT
B10: GGGGAGC (DNA:RNA)
RNA: B1 RNA with C25G, A26G, U29A, U30G, U31C
DNA 1: CAATCTGAATTCCGGTCTCCC
DNA 2: TGGTGGCTACGACGGGATT
B11: GGAGAGC (DNA:RNA)
RNA: B1 RNA with C25G, A26G, G27A, U29A, U30G, U31C
DNA 1: CAATCTGAATTCCGGTCTCCC
DNA 2: TGGTGGCTACGACGGGATT
B12: GGGAACU (DNA:RNA)
RNA: B1 RNA with C25G, A26G, G28A, U29A, U30C
DNA 1: CAATCTGAATTCCGGTCTCCC
DNA 2: TGGTGGCTACGACGGGATT
B13: CGGAACU (DNA:RNA)
RNA: B1 RNA with A26G, G28A, U29A, U30C
DNA 1: CAATCTGAATTCCGGTCTCCC
DNA 2: TGGTGGCTACGACGGGATT
B14: GGGAGCU (DNA:RNA)
RNA: B1 RNA with C25G, A26G, G28A, U29G, U30C
DNA 1: CAATCTGAATTCCGGTCTCCC
DNA 2: TGGTGGCTACGACGGGATT
B15: UCAGACC (DNA:RNA)
RNA: B1 RNA with C25U, A26C, G27A, U29A, U30C, U31C
DNA 1: CAATCTGAATTCCGGTCTCCC
DNA 2: TGGTGGCTACGACGGGATT
B16: UGAGCUA (DNA:RNA)
RNA: B1 RNA with C25U, A26G, G27A, U29C, U31A
DNA 1: CAATCTGAATTCCGGTCTCCC
DNA 2: TGGTGGCTACGACGGGATT
B17: UAGAGGG (DNA:RNA)
RNA: B1 RNA with C25U, G28A, U29G, U30G, U31G
DNA 1: CAATCTGAATTCCGGTCTCCC
DNA 2: TGGTGGCTACGACGGGATT
B18: AACACAA (DNA:RNA)
RNA: B1 RNA with C25A, G27C, G28A, U29C, U30A, U31A
DNA 1: CAATCTGAATTCCGGTCTCCC
DNA 2: TGGTGGCTACGACGGGATT
B19: GAGAUCC (DNA:RNA)
RNA: B1 RNA with C25G, G28A, U30C, U31C
DNA 1: CAATCTGAATTCCGGTCTCCC
DNA 2: TGGTGGCTACGACGGGATT
B20: UCUGUUC (DNA:RNA)
RNA: B1 RNA with C25U, A26C, G27U, U31C
DNA 1: CAATCTGAATTCCGGTCTCCC
DNA 2: TGGTGGCTACGACGGGATT
B21: GAGGGGG (DNA:RNA)
RNA: B1 RNA with C25G, U29G, U30G, U31G
DNA 1: CAATCTGAATTCCGGTCTCCC
DNA 2: TGGTGGCTACGACGGGATT
B22: GUGCUGG (DNA:RNA)
RNA: B1 RNA with C25G, A26U, G28C, U30G, U31G
DNA 1: CAATCTGAATTCCGGTCTCCC
DNA 2: TGGTGGCTACGACGGGATT
B23: UCCUGGC (DNA:RNA)
RNA: GGGAGACCGGAAUUCAGAUUGUCCUCCUGGCUUAAAUCCCGUCGUAGCCACCA
DNA 1: CAATCTGAATTCCGGTCTCCC
DNA 2: TGGTGGCTACGACGGGATT
B24: UGGCGUA (DNA:RNA)
RNA: B1 RNA with C25U, A26G, G28C, U29G, U31A
DNA 1: CAATCTGAATTCCGGTCTCCC
DNA 2: TGGTGGCTACGACGGGATT
B25: UGGCUUG (DNA:RNA)
RNA: B1 RNA with C25U, A26G, G28C, U31G
DNA 1: CAATCTGAATTCCGGTCTCCC
DNA 2: TGGTGGCTACGACGGGATT
B26: CGGCUGG (DNA:RNA)
RNA: B1 RNA with A26G, G28C, U30G, U31G
DNA 1: CAATCTGAATTCCGGTCTCCC
DNA 2: TGGTGGCTACGACGGGATT
B27: UGGCUUC (DNA:RNA)
RNA: B1 RNA with C25U, A26G, G28C, U31C
DNA 1: CAATCTGAATTCCGGTCTCCC
DNA 2: TGGTGGCTACGACGGGATT
B28: UUGCUGG (DNA:RNA)
RNA: B1 RNA with C25U, A26U, G28C, U30G, U31G
DNA 1: CAATCTGAATTCCGGTCTCCC
DNA 2: TGGTGGCTACGACGGGATT
B29: UGGCUGG (DNA:RNA)
RNA: B1 RNA with C25U, A26G, G28C, U30G, U31G
DNA 1: CAATCTGAATTCCGGTCTCCC
DNA 2: TGGTGGCTACGACGGGATT
B30: UGGCGUC (DNA:RNA)
RNA: B23 RNA with C26G, C27G, U28C, G30U
DNA 1: CAATCTGAATTCCGGTCTCCC
DNA 2: TGGTGGCTACGACGGGATT
B31: GCUGGUU (DNA:RNA)
RNA: B1 RNA with C25G, A26C, G27U, U29G
DNA 1: CAATCTGAATTCCGGTCTCCC
DNA 2: TGGTGGCTACGACGGGATT
B32: UGGCGUG (DNA:RNA)
RNA: B1 RNA with C25U, A26G, G28C, U29G, U31G
DNA 1: CAATCTGAATTCCGGTCTCCC
DNA 2: TGGTGGCTACGACGGGATT
B33: GGCUGGU (DNA:RNA)
RNA: B23 RNA with U25G, C26G, C31U
DNA 1: CAATCTGAATTCCGGTCTCCC
DNA 2: TGGTGGCTACGACGGGATT

Target: T1, RBFOX1 RRM
Experiment: EMSA; HiTS-Eq, 1 nM pool, 10 min; buffer printed only for the single-RNA assays: 10 mM Tris pH 7.5, 150 mM NaCl, 3.4 mM EDTA, 0.001% NP-40, 30 C
Settings: tags: His6 N-terminal (pET28a); label: 5' 32P
Method in brief: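 Purified wild-type or mutant RbFox RRM at increasing concentrations was equilibrated with 1 nM of 5′-radiolabelled RNA carrying 7 randomized nucleotides for 10 min in 50 µL. Unbound RNA was separated by 8% native PAGE and sequenced. Relative association constants came from read-count changes of each RNA species compared with the control reaction, normalised to the cognate motif.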

Binder	binding signal
B1	0.0116 KA relative to UGCAUGU
B2	0.0105 KA relative to UGCAUGU
B3	0.036 KA relative to UGCAUGU
B4	0.0138 KA relative to UGCAUGU
B5	0.0135 KA relative to UGCAUGU
B6	0.0286 KA relative to UGCAUGU
B7	0.0209 KA relative to UGCAUGU
B8	0.0232 KA relative to UGCAUGU
B9	0.0245 KA relative to UGCAUGU
B10	0.0326 KA relative to UGCAUGU
B11	0.0169 KA relative to UGCAUGU
B12	0.0404 KA relative to UGCAUGU
B13	0.0254 KA relative to UGCAUGU
B14	0.035 KA relative to UGCAUGU
B15	0.00454 KA relative to UGCAUGU
B16	0.015 KA relative to UGCAUGU
B17	0.00669 KA relative to UGCAUGU

Binder	binding signal
B18	0.00155 KA relative to UGCAUGU
B19	0.0136 KA relative to UGCAUGU
B20	0.0184 KA relative to UGCAUGU
B21	0.0168 KA relative to UGCAUGU
B22	0.0295 KA relative to UGCAUGU
B23	0.0109 KA relative to UGCAUGU
B24	0.0143 KA relative to UGCAUGU
B25	0.0526 KA relative to UGCAUGU
B26	0.0236 KA relative to UGCAUGU
B27	0.0201 KA relative to UGCAUGU
B28	0.0302 KA relative to UGCAUGU
B29	0.0415 KA relative to UGCAUGU
B30	0.0251 KA relative to UGCAUGU
B31	0.0289 KA relative to UGCAUGU
B32	0.0332 KA relative to UGCAUGU
B33	0.0324 KA relative to UGCAUGU
